Bioassay records deposited in PubChem BioAssay by National Center for Advancing Translational Sciences (NCATS).
In the library only some 2.9% were active in any assay of this set; here they are far more common.
p53null 39C kill: kills p53 null cells at the nonpermissive temperature; 0.97% of 55,000 active; H1299 p53-null (neo) cells, 39C, ATPlite viability, 24 h; Potency, µM (series often up to 46.1 µM), usual class: cytotoxic; also: nearly all actives have a fitted effect of over 50% in size
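Luminescent ATP signal reported cell survival after H1299 lines (neo, p53 null; or p53 A138V) received up to 46 uM compound and 24 hr incubation at 39C.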
p53null 32C kill: kills p53 null cells at the permissive temperature | 0.62% of 55,000 active | Potency, µM (doses to about 46.1 µM), hits mostly cytotoxic | AID 903 | H1299-neo p53 null cells, ATP luminescence, 24 h, 32C; also: nearly all actives have a fitted effect of over 55% in size
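Cytotoxicity: H1299-neo (no p53), 32C, 24 h treatment. Concentrations up to 46 uM. Readout cellular ATP, luminescence. Normalization to DMSO basal and tamoxifen 100 uM maximal kill.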
DRV1 agonist: GPR32 (DRV1) agonism, beta-arrestin recruitment; 2.5% of 48,000 active; CHO-K1 GPR32 beta-arrestin PathHunter luminescence, 90 min; zero percent set by DMSO-only wells; activation, % at 76.9 µM;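 active = activation of at least 60% and not above a set upper limit, about 1 call in 100 departs from these limits; inconclusive = activation of 40% to 60%, or above that upper limit; inactive = activation under 40%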
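Agonism was scored by beta-Gal fragment complementation (chemiluminescent read, 1 h detection at ambient temperature) reporting beta-arrestin binding to GPR32 in engineered CHO-K1 cells. Compound treatment lasted 90 min at 37 C, normalized to a DMSO basal control.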
FH mod: Identification of activators of human fumarate hydratase by quantitative high-throughput screening; Fumarate hydratase, mitochondrial (Homo sapiens), P07954; FH coupled MDH/diaphorase resazurin fluorescence, 15 min; Potency, µM (series often up to 79.9 µM), hits mostly inhibitors; 0.22% of 54,000 active; AID 1347055, 2019; also: the screen sought activators but most active calls are inhibition curves; nearly all actives have a fitted effect of over 45% in size
Target sequence (P07954 whole entry, looked up): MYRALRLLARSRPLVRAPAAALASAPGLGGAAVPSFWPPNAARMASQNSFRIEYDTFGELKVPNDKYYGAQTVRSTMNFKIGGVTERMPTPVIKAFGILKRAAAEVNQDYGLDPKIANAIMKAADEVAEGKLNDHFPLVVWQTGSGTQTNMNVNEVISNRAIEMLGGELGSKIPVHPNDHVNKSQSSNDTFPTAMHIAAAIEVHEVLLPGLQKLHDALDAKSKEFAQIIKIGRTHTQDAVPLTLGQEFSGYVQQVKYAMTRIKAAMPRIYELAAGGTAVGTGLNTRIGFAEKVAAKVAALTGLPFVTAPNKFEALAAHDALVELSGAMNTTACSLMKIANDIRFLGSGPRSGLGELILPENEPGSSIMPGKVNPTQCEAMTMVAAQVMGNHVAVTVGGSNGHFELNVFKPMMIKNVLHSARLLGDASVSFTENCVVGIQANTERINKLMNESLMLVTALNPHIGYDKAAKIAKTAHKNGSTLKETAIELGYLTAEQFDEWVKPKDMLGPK
Each line names hits and unclear results; the compound was inactive in the other large screens. Unless noted, calls follow the shape of the dose curve; as a rule, active = well fitted curve in the direction sought with a large enough effect; inconclusive = small, poorly fitted or top-dose-only effect, or another doubt; inactive = no such curve, though single readings can be large; an effect the other way counts as inactive or inconclusive.

CC1NC(=O)CNC(=O)C(C(C)C)NC(=O)C2CCCN2C(=O)C(C(C)C)NC(=O)C(Cc2c[nH]c3ccccc23)NC1=O (stereo unspecified)	none (no result: p53null 39C kill, p53null 32C kill, DRV1 agonist)
O=C1N(Cc2ccccc2Cl)c2ccccc2C1(O)c1c[nH]c2ccccc12 (stereo unspecified)	p53null 39C kill inconclusive, DRV1 agonist 84, FH mod inconclusive
CCc1ccccc1NC(=O)C1CCN(C2=NS(=O)(=O)C(c3ccc(C)c(C)c3)=C2C)CC1	DRV1 agonist 89
CCc1cccc(NC(=O)c2nnn(Cc3ccc(SC)cc3)c2N)c1	DRV1 agonist 62
COc1ccc(CNC(=O)CSc2ncc(S(=O)(=O)c3ccc(Br)cc3)c(=O)[nH]2)cc1	none
CC(C)=CCc1cc(O[C@@H]2O[C@H](CO[C@@H]3OC[C@](O)(CO)[C@H]3O)[C@@H](O)[C@H](O)[C@H]2O)ccc1O	none (no result: p53null 39C kill, p53null 32C kill, DRV1 agonist)
Cc1ccc2nc(-c3ccc(NC(=O)CN4C(=O)c5ccccc5C4=O)cc3)sc2c1	p53null 32C kill 22µM (no result: p53null 39C kill, DRV1 agonist, FH mod)
Cc1cccc(Cn2nnc(C(=O)Nc3cc(C)ccc3C)c2N)c1	FH mod inconclusive
CC(C)C1C(=O)Nc2ccc(S(=O)(=O)NCCc3ccc(Cl)cc3)cc21 (stereo unspecified)	DRV1 agonist 87
CC(C)(C)OC(=O)N1CCc2nc(N3CCN(c4ncccn4)CC3)ncc2C1	DRV1 agonist 62
Nc1ccc2oc(-c3ccccc3Br)nc2c1	p53null 39C kill 13µM, p53null 32C kill inconclusive
CC(C)CN1CCc2nc(N3CCN(c4ncccn4)CC3)ncc2C1	none
Clc1cccc(-n2ncc3c(NC4CCCCCC4)ncnc32)c1	p53null 39C kill inconclusive, DRV1 agonist inconclusive
CC1=C(C(=O)Nc2ccc(C)cc2)C(c2ccc(Cl)cc2)n2nnnc2N1 (stereo unspecified)	none
CN(C)CCn1cc(S(=O)(=O)c2cccc(F)c2)c2cccnc21	none (no result: p53null 39C kill, p53null 32C kill, DRV1 agonist)
CCc1ccc(C2=C(C)C(N3CCC(C(=O)Nc4ccc(F)cc4)CC3)=NS2(=O)=O)cc1	p53null 32C kill inconclusive, DRV1 agonist 74
CCOC(=O)CSc1nc2ccc(NC(=O)c3ccccc3F)cc2s1	p53null 32C kill inconclusive, DRV1 agonist 107
C[C@H](N)C(=O)N[C@@H](Cc1ccc(O)cc1)C(=O)N1CCC[C@H]1C(=O)NCC(=O)N[C@@H](CCCCN)C(=O)N[C@@H](Cc1ccccc1)C(N)=O	none (no result: p53null 39C kill, p53null 32C kill, DRV1 agonist)
Cc1ccc(CCNC(=O)c2ccc3c(c2)nc2n3CCCCC2)cc1	p53null 39C kill inconclusive
COc1ccc(CNC(=O)C2CCN(c3nnc(C)c4c(C)n(-c5ccc(C)cc5)nc34)CC2)cc1	p53null 39C kill 13µM, p53null 32C kill inconclusive
COC(=O)C1=CO[C@@H](O[C@@H]2O[C@H](CO[C@@H]3O[C@H](COC(=O)/C=C/c4cc(OC)c(O)c(OC)c4)[C@@H](O)[C@H](O)[C@H]3O)[C@@H](O)[C@H](O)[C@H]2O)[C@@H]2C(CO)=CC[C@H]12	none (no result: p53null 39C kill, p53null 32C kill, DRV1 agonist)
O=C(CCl)Nc1cccc(NC2=NS(=O)(=O)c3ccccc32)c1	none (no result: p53null 39C kill, p53null 32C kill, DRV1 agonist)
COc1cc(NS(=O)(=O)c2ccc3[nH]c4c(c3c2)CCCCCC4)cc(OC)c1	DRV1 agonist 101.9, FH mod inconclusive
C=C1CCC(OC(C)=O)C2(C)CC3(O)OC(=O)C(C)=C3CC12 (stereo unspecified)	none (no result: p53null 39C kill, p53null 32C kill, DRV1 agonist)
Cc1cc(CN2CCN(c3ccccc3F)CC2)cs1	DRV1 agonist 102
CCOC(=O)CSc1nc2ccc(NC(=O)c3ccc(F)cc3)cc2s1	p53null 39C kill inconclusive
Cc1ccc(Cl)cc1-n1ncc2c(NCc3ccc(F)cc3)ncnc21	none
Cc1ncc(Cl)cc1NCc1ccc(C(=O)NC(CC2CCCC2)C(=O)NC2CC2)s1 (stereo unspecified)	none (no result: p53null 39C kill, p53null 32C kill, DRV1 agonist)
CC1=C(c2ccc(C(C)C)cc2)S(=O)(=O)N=C1N1CCC(C(=O)NCCc2ccco2)CC1	DRV1 agonist 64
COc1ccccc1Nc1nn2c(=O)c3ccc(C(=O)NCCc4ccccc4)cc3nc2s1	p53null 39C kill 6.3µM, p53null 32C kill inconclusive
Cc1cccc(C(=O)NNc2ncnc3c2cnn3-c2ccc(C)cc2C)c1	DRV1 agonist 113
Cc1ccc(S(=O)(=O)NCCc2csc3nc(-c4ccccc4C)nn23)cc1	DRV1 agonist 80
COc1c(/C=C/C(C)(C)O)ccc2c1C(=O)OCc1cc(C)cc(O)c1O2	none (no result: p53null 39C kill, p53null 32C kill, DRV1 agonist)
CN(C)c1ccc(C2O[C@@H](c3ccccc3)C[C@H](c3ccccc3)O2)cc1 (stereo partly specified)	none (no result: p53null 39C kill, p53null 32C kill, DRV1 agonist)
COc1nc2ccc(Br)cc2cc1[C@@H](c1ccccc1)[C@@](O)(CCN(C)C)c1cccc2ccccc12	none (no result: p53null 39C kill, p53null 32C kill, DRV1 agonist)
C=C(C)C1CC[C@]2(C(=O)O)CC[C@]3(C(=O)O)[C@H](CCC4[C@@]5(C)CC[C@H](O)C(C)(C)C5CC[C@]43C)C12 (stereo partly specified)	none (no result: p53null 39C kill, p53null 32C kill, DRV1 agonist)
Cc1ccc(CNC(=O)c2ccc3c(c2)nc2n3CCCC2)cc1	none
COc1ccc(-c2cc(C(F)(F)F)nc(SCCC(=O)Nc3ccc(O)cc3)n2)cc1	DRV1 agonist 86.2
Cc1ccc(CNC(=O)CN2CCN(Cc3ccc(F)cc3)C2=O)cc1	none
Cc1cccc(NC(=O)CSc2ncc(-c3ccc(Br)cc3)[nH]2)c1	p53null 39C kill 20µM
CCOC(=O)c1c(C)[nH]c(C)c1S(=O)(=O)N(C)CC(=O)NCc1cccc(Br)c1	DRV1 agonist 101
Cc1ccc2oc(-c3cc(NC(=O)Cc4ccccc4)ccc3Cl)nc2c1	DRV1 agonist 64.3 (no result: FH mod)
COc1ccc(Cl)c(Nc2ncnc3cc(OCC4CCN(C)CC4)c(OC)cc23)c1	none (no result: p53null 39C kill, p53null 32C kill, DRV1 agonist)
Cc1ccccc1Sc1ccc(/C=C2\SC(=S)NC2=O)cc1[N+](=O)[O-]	FH mod 28µM (no result: p53null 39C kill, p53null 32C kill, DRV1 agonist)
Cc1ccc(-n2ncc3c(NCc4ccccc4)ncnc32)cc1Cl	DRV1 agonist 62
COc1ccc(C(=O)Nc2cccc(OCc3cc(=O)n4c5c(sc4n3)CCCC5)c2)cc1OC	p53null 32C kill inconclusive, DRV1 agonist 63
O=C(CSc1nnc2[nH]c(=O)cc(-c3ccccc3)n12)Nc1cc(C(F)(F)F)ccc1Cl	p53null 39C kill 0.79µM, p53null 32C kill 1.3µM, FH mod inconclusive
COc1cc2oc(=O)c(CC(=O)NCCc3ccccc3F)c(C)c2cc1OC	DRV1 agonist 77.0 (no result: FH mod)
CC(C)/C=C1/NC(=O)C(C(C)C)n2c1nc1c(O)cccc1c2=O (stereo unspecified)	none (no result: p53null 39C kill, p53null 32C kill, DRV1 agonist)
CCOC(=O)N1CCc2c(sc(NCc3sccc3C)c2C(=O)Nc2ccc(OC)cc2OC)C1	DRV1 agonist 117.1
CN1CCN(c2ccc(-c3nc(-c4ccccc4)no3)cc2[N+](=O)[O-])CC1	DRV1 agonist 83
O=C(O)CC1CCC(c2ccc(-c3ccc4nc(C(=O)NCc5ccc(OC(F)(F)F)cc5)cn4c3)cc2)CC1 (stereo unspecified)	none (no result: p53null 39C kill, p53null 32C kill, DRV1 agonist)
